A selection: hits, their analogues and other compounds. The true share with any hit is near 1.1%.
Anesthetic bind – binds horse apoferritin like a general anesthetic; actives 0.074% (n = 350,000); apoferritin/1-aminoanthracene competitive binding, fluorescence; P02791; Potency, µM (top dose mostly 77.5 µM), for inactives: at the top dose activity change, negative = displacement, hits mostly inhibitors; further: on the % scale 0 is the no-effect control and ±100 the full control effect; nearly all actives have a fitted effect of over 20% in size
Target sequence (P02791 2-175 limits assumed): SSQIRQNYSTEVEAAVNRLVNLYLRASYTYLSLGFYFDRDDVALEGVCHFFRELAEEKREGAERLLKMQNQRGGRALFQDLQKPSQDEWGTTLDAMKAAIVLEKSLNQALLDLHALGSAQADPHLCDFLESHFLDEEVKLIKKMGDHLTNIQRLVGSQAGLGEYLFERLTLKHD
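In PBS, apoferritin at 10 uM is loaded with 1-AMA from a 50% saturated solution. After 10 min of compound exposure at ambient temperature, reduced 535 nm fluorescence indicates probe displacement.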
12-LOX inh – blocks human arachidonate 12S-lipoxygenase | P18054 | purified 12hLO, xylenol orange hydroperoxide absorbance | Potency, µM (doses to about 108 µM), for inactives: top-dose activity change, negative = inhibition, actives largely listed as inhibitors | actives 1.1% (n = 580,000) | AID 1671190; further: on the % scale 0 is the no-effect control and ±100 the full control effect
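Purified human 12hLO at 150 nM in 25 mM Hepes, 0.01% Triton X-100, pH 7.0, preincubated 15 min at room temperature with compound. Reaction started with 40 uM arachidonic acid, 30 min at room temperature. Hydroperoxide measured by Fe-xylenol orange, 573/405 nm absorbance ratio.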
GRP78 ERSR act – ER stress response induction in glioma. AID 602332. U87-MG GRP78 promoter luciferase reporter, 16 h. actives 0.02% (n = 420,000). Potency, µM, for the others: at the top dose activation, actives largely listed as activators; further: series mostly up to about 76 µM; % of control where 0% means no effect; nearly all actives have a fitted effect of over 35% in size
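ERSR induction read as luciferase luminescence (Bright-Glo, 10 min at room temperature) in stably transfected human U87-MG glioma cells exposed to compounds for 16 h, using GRP78 as sensor.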
BCR signal inh – chronic active BCR signaling inhibition. actives 0.05% (n = 340,000). ABC-DLBCL IkBa-CBG/CBR reporter, luminescence ratio, 4 h. AID 493014. Potency, µM (highest dose often 46.1 µM), inactives show at the highest dose activity change, negative = inhibition, actives largely listed as inhibitors; active means well fitted inhibition curve with a large enough effect in the signal ratio, with a control signal flat, not every such curve was filed as active; inconclusive means small, poorly fitted or top-dose-only effect, or effect the other way, or a change in a side signal; the % refers to the signal ratio;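 further: plate controls were basal doxycycline-induced cells for no effect and cells given 10 µM MG132 for full effect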
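Compounds up to 46 uM were incubated four hours with TMD8 cells whose green CBG68 luciferase is fused to IkappaBalpha; red CBR luminescence normalised the signal, and concentration-effect curves were fitted to fusion, red and ratio data.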
Numbers without * were called inactive; ? = inconclusive; . = not tested or not shown; ! = a repeat was not active. Unless noted, the call rests on the fitted dose curve; in most records, active means well fitted curve in the direction sought with a large enough effect; inconclusive means small, poorly fitted or top-dose-only effect, or another doubt; inactive means no such curve, though single readings can be large; an effect the other way counts as inactive or inconclusive. Potency means the concentration at half of the fitted maximal effect.

SMILES	Anesthetic bind	12-LOX inh	GRP78 ERSR act	BCR signal inh
Cc1ccc(S(=O)c2ccc([N+](=O)[O-])c3nonc23)cc1 (configuration not stated)	.	2µM*	-4%	.
CC(C)CC(c1nnnn1C(C)(C)C)N1CCN(Cc2ccccc2)CC1 (configuration not stated)	-7%	10µM*	-6%	-15%
CCc1nc(NCCCN2CCOCC2)c2oc3ccccc3c2n1	3%	?	-4%	?
COC(=O)C(=Nc1ccccc1)/C(C(=O)C(=O)N(C)c1ccccc1)=C(\O)c1ccccc1	-11%	13µM*	-2%	15%
Cc1nc(-c2ccc(C#N)cc2)cs1	5%	32µM*!	0%	9%
OCC1OC(n2cnc3c(NC4CCCCC4)ncnc32)C(O)C1O (configuration not stated)	-10%	-15%	1%	13µM*
CC1CCCN(S(=O)(=O)c2ccc(-c3nc(C#N)c(NCCCN(C)C)o3)cc2)C1 (configuration not stated)	.	-8%	.	.
C(=N\Nc1cccc2cccnc12)/c1c[nH]c2ccccc12	.	32µM*	.	.
O=S(=O)(Nc1ccc2cn[nH]c2c1)c1ccc(Cl)cc1C(F)(F)F	.	-29%	.	.
CS(=O)(=O)c1ccc(CN2C[C@@H]3C[C@H]2C(=O)N(Cc2ccc(OC(F)(F)F)cc2)c2ccccc2O3)cc1	.	-5%	.	.
O=C(/C=C/c1ccsc1)c1ccc(O)cc1	.	50µM*	.	.
O=C(CCc1ccccc1)N1CCC2(CC1)NC(=O)N(c1ccccc1)N2	.	2.2µM*	.	.
NS(=O)(=O)c1ccc(-c2ccc(/C=N/Nc3ccc(S(=O)(=O)Nc4ccccc4)cc3[N+](=O)[O-])o2)cc1	.	-25%	.	.
COc1ccc(N(C(=O)c2ccco2)S(=O)(=O)c2ccc(F)cc2)cc1	-8%	-17%	-2%	2%
O=C(/C=C1\NC2(CCCC2)Cc2ccccc21)C(=O)N/N=C/c1ccc(O)c(O)c1	?	35µM*	-7%	?
S=C(NCCSCc1ccccc1Cl)Nc1ccccc1	-5%	35µM*	-5%	-1%
Cc1ccc(N2C(=O)[C@@H]3[C@H](C2=O)[C@H]2C=CC=NN2[C@@H]3C(=O)Nc2ccc(Cl)cc2)cc1	-24%	10µM*	-3%	?
CCCCCC1(C)NC(=S)N(c2ccccc2)N1 (configuration not stated)	-4%	0.79µM*	-3%	-18%
Cc1cccc(CSCCNC(=S)Nc2ccccc2)c1	-3%	?	-2%	4%
Cc1ccc(CN2CCC[C@]3(N[C@H](c4ccc(C(F)(F)F)cc4)[C@@H]4C(=O)N(Cc5ccccc5)C(=O)[C@@H]43)C2=O)cc1	.	8.9µM*	-1%	.
COc1ccc(N2CSC3=C(C#N)C(c4cc(OC)ccc4OC)CC(=O)N3C2)c(OC)c1 (configuration not stated)	-18%	.	-4%	-11%
Cc1ccc2oc(C(=O)Nc3ccc(F)cc3)cc(=O)c2c1	.	18%	.	.
CN(C)C(=O)c1ccc(-c2nccc(NCc3cccnc3)n2)cc1	-2%	?	-5%	.
Cc1oc(-c2ccccc2)nc1CC(=O)Nc1ccc(S(=O)(=O)NC(C)C)cc1	.	-3%	.	.
Brc1ccc(-c2ccnc3nc(-c4ccco4)nn23)s1	.	0%	.	.
SMILES	Anesthetic bind	12-LOX inh	GRP78 ERSR act	BCR signal inh
CCOc1ccc(-c2nc(N)ncc2Oc2ccc(OC)cc2)c(O)c1	-16%	16µM*	0%	?
CCc1ccc(-n2nc(CO)c(C(=O)NCc3ccc(OC)cc3)n2)cc1	.	12%	.	.
COc1ccc(F)cc1C(=O)C(=O)O	.	8.9µM*	.	.
CCc1ccc(NC(=O)CSc2ncc(-c3ccc(F)cc3)o2)cc1	.	1%	.	.
Cc1ccc(NNS(=O)(=O)c2ccc(C)cc2)cc1	?	2.8µM*	3%	-5%
Cc1ccc(NCc2ccc([N+](=O)[O-])s2)cc1	16µM*	?	1%	6%
Cc1cnc(CC2CCN(C(=O)N(C)C)C2)n1Cc1ccccc1 (configuration not stated)	.	16%	.	.
COC(=O)C(CC(C)C)NC(=O)C(Cc1ccccc1)NC(=O)OC(C)(C)C (configuration not stated)	.	27%	.	.
CCS(=O)(=O)c1ccc2oc(Nc3ccc(C(C)C)cc3)nc2c1	-15%	7.1µM*	-2%	9%
O=C(NC(=S)Nc1ccc(N2CCOCC2)cc1)c1ccc2c(c1)OCCO2	8%	?	-1%	-1%
CC(Sc1ncnc2nc[nH]c12)C(=O)Nc1ccc(Oc2ccccc2)cc1 (configuration not stated)	.	6%	.	.
COc1ccc(-c2nc3cnc(N(C)C)nc3n(-c3ccccc3)c2=O)cc1	.	0%	-1%	.
O=C(Nc1ccccc1)Nc1ccccc1Br	-10%	11µM*	7%	-11%
Cc1cccc(CC(=O)N2CC(C(=O)NCCc3ccncc3)C3(CCOCC3)C2)c1 (configuration not stated)	.	29%	.	.
COc1ccc(C(=O)NCCSCc2ccccc2Cl)cc1OC	-15%	50µM*	1%	7%
Cc1cccc(C(=O)Nc2c(NC3CCCCC3)c3ccccc3oc2=O)c1	.	-28%	.	.
Cc1[nH]c2ccccc2c1/C=C(\C#N)C(=O)NC(C)c1ccccc1 (configuration not stated)	?	7.1µM*	2%	-14%
Cc1noc2nc(C(C)C)cc(C(=O)NC3CCCc4c3[nH]c3ccccc43)c12 (configuration not stated)	.	32µM*	.	.
CCCCn1c(=O)c2sccc2n(CC(=O)N(CC)c2ccccc2)c1=O	.	-20%	.	.
CCC1(N2CCN(S(=O)(=O)c3cc(F)ccc3C)CC2)CCN(C(=O)NC)C1 (configuration not stated)	.	-21%	.	.
Cc1cc([N+](=O)[O-])ccc1NCc1ccc2ccccc2c1	?	8%	-1%	?
O=C1NCCN2CC3(CCN(C(=O)COc4ccc(F)cc4)CC3)CC12 (configuration not stated)	.	77%	.	.
O=C(CNc1cccc2ccccc12)N/N=C/C=C/c1ccco1	?	32µM*	-2%	?
O=C(Nc1nn[nH]n1)c1cccc(S(=O)(=O)N2CCCCCC2)c1	.	10µM*	.	.
CN(CCc1ccccn1)[C@@H]1[C@H](O)[C@H](CO)O[C@@H]1CNC(=O)Nc1ccc(F)cc1F	.	63%	.	.
SMILES	Anesthetic bind	12-LOX inh	GRP78 ERSR act	BCR signal inh
Cc1cc(C(=O)Nc2sc3c(c2C#N)CCCC3)no1	6%	35µM*	3%	?
CCCOc1ccc(C(=O)N2CCC(c3nc4ccccc4s3)CC2)cc1	-11%	-27%	0%	.
CC(Oc1cccc(C(C)C)c1)C(N)=O (configuration not stated)	.	-3%	.	.
c1ccc(OCc2nnc3sc(-c4ccccc4)nn23)cc1	.	8.9µM*	.	.
O=C1OC(/C=C/c2ccc(Cl)cc2)=NC/1=C/c1ccco1	-8%	40µM*	-4%	0%
CN(C)/C=C\C(=O)c1ccc(Br)cc1	.	4µM*	.	.
N#C/C(=C/c1cccn1-c1cccc(C(=O)O)c1)c1ccc(Cl)cc1	-10%	45µM*	-3%	11%
O=c1ccc(N=Nc2ccccc2)ccc1O	-11%	45µM*	-2%	?
COc1cc(/C=N/NC(=S)Nc2cccc(Cl)c2C)ccc1OCC(=O)N1CC(C)OC(C)C1 (configuration not stated)	-12%	45µM*	3%	-15%
CN(C(=O)CC1C(=O)NCCN1Cc1cccc(F)c1F)C1CCOCC1 (configuration not stated)	-1%	7.1µM*	-4%	0%
COc1ccc(-c2csc3nc[nH]c(=O)c23)cc1OC	2%	79%	-10%	-12%
